Test results from PubChem BioAssay (EPA / NIEHS).
Several values for one entry are separate records, joined by “and”; a condition that tells them apart may be missing. Identical values can stand only once. Inconclusive results are not listed. More than one record can exist for a structure, and the calls need not agree. Activity calls are given as the source filed them. Rule for the calls: active = hit-call score of the fitted dose curve at least 0.9, where 1 is the maximum; inconclusive = response in the unintended direction; inactive = score below 0.9.

Experiments:
[1] = ATG_M_06_XSP2: Attagene TRANS-FACTORIAL Multi-Species (XSP2) HepG2 Assay for M06 Transcription Factor (Internal Marker) (AID 2283811);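 note: hits are increases in signal above the DMSO baseline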
In short: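 HepG2 cells transiently transfected with GAL4-UAS multiple reporter units, medium containing 3 nM 6-alpha-fluorotestosterone and 1.5 nM norgestrel; reporter mRNA measured 24 hours post-dosing by RT-PCR and capillary electrophoresis. Internal background marker, gain of signal vs DMSO.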

[2] = test system: turtle Estrogen Receptor (ERa), gene 101933533; experiment: ATG_trERa_XSP2: Attagene TRANS-FACTORIAL Multi-Species (XSP2) HepG2 Assay for turtle Estrogen Receptor (ERa) (AID 2283812);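 note: human HepG2 liver cells transiently expressing turtle ERa-Gal4 chimeric receptor; actives raise reporter signal above DMSO so AC50 reflects agonist activity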
In short: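 HepG2 cells transiently transfected with GAL4-UAS reporter units expressing turtle ERa-Gal4 chimera. Reporter mRNA measured after 24 h dosing by RT-PCR, fluorescent labelling and capillary electrophoresis; gain of signal fitted versus DMSO.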

[3] = target: Estrogen receptor beta (Homo sapiens) (UniProt Q92731); experiment: ATG_hERb_XSP2: Attagene TRANS-FACTORIAL Multi-Species (XSP2) HepG2 Assay for human Estrogen Receptor (ERb) (AID 2283813);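 note: actives raise reporter mRNA above DMSO so AC50 reflects agonist induction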
Estrogen receptor beta (Homo sapiens), sequence (Q92731 whole entry, looked up, the tested form may be a part): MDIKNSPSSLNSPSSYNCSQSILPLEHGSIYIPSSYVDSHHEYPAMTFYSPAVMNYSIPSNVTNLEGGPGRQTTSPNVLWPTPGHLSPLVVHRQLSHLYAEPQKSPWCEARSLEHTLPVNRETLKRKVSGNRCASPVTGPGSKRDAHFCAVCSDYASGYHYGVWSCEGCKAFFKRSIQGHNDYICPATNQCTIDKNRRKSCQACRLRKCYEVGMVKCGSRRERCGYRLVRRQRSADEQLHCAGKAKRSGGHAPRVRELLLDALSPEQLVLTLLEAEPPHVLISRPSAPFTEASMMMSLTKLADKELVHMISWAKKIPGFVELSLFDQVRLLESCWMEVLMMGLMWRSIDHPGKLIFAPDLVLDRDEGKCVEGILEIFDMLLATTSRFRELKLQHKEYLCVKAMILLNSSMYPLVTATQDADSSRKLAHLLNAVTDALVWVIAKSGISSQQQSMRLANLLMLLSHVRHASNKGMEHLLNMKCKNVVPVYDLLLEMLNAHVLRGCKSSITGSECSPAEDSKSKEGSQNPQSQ
In short: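 HepG2 cells transiently transfected with GAL4-UAS reporter units and chimeric human ERb-Gal4, 24 h exposure. Reporter mRNA quantified by RT-PCR with FAM labelling, HpaI digestion and capillary electrophoresis; gain of signal versus DMSO.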

[4] = target: zebrafish Estrogen Receptor (ER1), esr1 (gene 259252) (UniProt P57717); experiment: ATG_zfER1_XSP2: Attagene TRANS-FACTORIAL Multi-Species (XSP2) HepG2 Assay for zebrafish Estrogen Receptor (ER1) (AID 2283816)
zebrafish Estrogen Receptor (ER1), esr1 (gene 259252), sequence (P57717 whole entry, looked up, the tested form may be a part): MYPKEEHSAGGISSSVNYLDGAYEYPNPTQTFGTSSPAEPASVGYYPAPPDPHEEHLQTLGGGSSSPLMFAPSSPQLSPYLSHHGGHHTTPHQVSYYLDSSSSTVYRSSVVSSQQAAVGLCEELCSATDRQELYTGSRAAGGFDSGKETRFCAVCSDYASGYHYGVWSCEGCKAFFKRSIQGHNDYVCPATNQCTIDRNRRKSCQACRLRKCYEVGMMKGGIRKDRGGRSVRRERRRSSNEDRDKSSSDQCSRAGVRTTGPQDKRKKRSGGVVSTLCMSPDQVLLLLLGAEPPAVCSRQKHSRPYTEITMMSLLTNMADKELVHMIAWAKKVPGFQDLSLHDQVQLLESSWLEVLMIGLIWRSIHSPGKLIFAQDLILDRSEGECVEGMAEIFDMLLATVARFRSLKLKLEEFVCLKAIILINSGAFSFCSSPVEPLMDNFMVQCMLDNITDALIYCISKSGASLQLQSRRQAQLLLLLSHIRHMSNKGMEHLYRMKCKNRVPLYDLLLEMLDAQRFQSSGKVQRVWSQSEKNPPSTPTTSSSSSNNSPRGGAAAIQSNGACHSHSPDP
In short: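 HepG2 cells transiently transfected with a GAL4-UAS reporter and a chimeric zebrafish ER1-Gal4 construct, dosed 24 h. Reporter mRNA quantified by RT-PCR, labelling, HpaI digestion and capillary electrophoresis, relative to DMSO.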

[5] = target: chicken Estrogen Receptor (ERa), ESR1 (gene 396099) (UniProt P06212); experiment: ATG_chERa_XSP2: Attagene TRANS-FACTORIAL Multi-Species (XSP2) HepG2 Assay for chicken Estrogen Receptor (ERa) (AID 2283817);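 note: actives raise reporter signal above DMSO so AC50 reflects ER activation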
chicken Estrogen Receptor (ERa), ESR1 (gene 396099), sequence (P06212 whole entry, looked up, the tested form may be a part): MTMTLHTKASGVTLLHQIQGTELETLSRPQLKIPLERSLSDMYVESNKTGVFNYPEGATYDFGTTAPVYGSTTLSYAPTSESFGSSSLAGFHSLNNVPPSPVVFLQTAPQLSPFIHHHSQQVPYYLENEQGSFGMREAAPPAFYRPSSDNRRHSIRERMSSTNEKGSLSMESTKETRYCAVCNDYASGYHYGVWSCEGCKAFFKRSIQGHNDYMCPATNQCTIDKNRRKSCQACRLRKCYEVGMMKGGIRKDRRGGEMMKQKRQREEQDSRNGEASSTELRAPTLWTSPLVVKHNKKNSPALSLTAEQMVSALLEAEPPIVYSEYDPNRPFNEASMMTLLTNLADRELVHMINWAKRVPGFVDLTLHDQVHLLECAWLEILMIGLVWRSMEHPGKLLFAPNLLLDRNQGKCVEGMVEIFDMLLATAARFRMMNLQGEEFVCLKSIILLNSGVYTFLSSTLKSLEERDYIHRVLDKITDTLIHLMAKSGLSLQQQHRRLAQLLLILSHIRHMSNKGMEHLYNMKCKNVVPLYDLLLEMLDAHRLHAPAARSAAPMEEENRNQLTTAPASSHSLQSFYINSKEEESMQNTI
In short: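 Transiently transfected HepG2 cells expressing chimeric chicken ERa-GAL4 reporter units, dosed 24 h with 3 nM 6-alpha-fluorotestosterone and 1.5 nM norgestrel present. Reporter mRNA measured by RT-PCR and capillary electrophoresis; gain-of-signal fitted relative to DMSO.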

[6] = test system: zebrafish Estrogen Receptor (ER2a), gene 317734; experiment: ATG_zfER2a_XSP2: Attagene TRANS-FACTORIAL Multi-Species (XSP2) HepG2 Assay for zebrafish Estrogen Receptor (ER2a) (AID 2283818);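 note: hits raise reporter mRNA so AC50 reflects activation of zebrafish ER2a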
In short: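 HepG2 cells transiently transfected with GAL4-UAS reporter units and chimeric zebrafish ER2a-Gal4, exposed 24 h; medium contains 3 nM 6-alpha-fluorotestosterone and 1.5 nM norgestrel. Reporter mRNA quantified by RT-PCR, HpaI digestion, capillary electrophoresis; gain versus DMSO.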

[7] = ATG_M_19_XSP2: Attagene TRANS-FACTORIAL Multi-Species (XSP2) HepG2 Assay for M32 Transcription Factor (Internal Marker) (AID 2283822)
In short: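 Internal background marker in a multi-species nuclear receptor TRANS panel: transfected HepG2 cells exposed 24 h, with 3 nM 6-alpha-fluorotestosterone and 1.5 nM norgestrel present. Readout is RT-PCR of reporter transcripts resolved by capillary electrophoresis, gain-of-signal versus DMSO.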

[8] = test system: zebrafish Estrogen Receptor (ER2b), gene 317733; experiment: ATG_zfER2b_XSP2: Attagene TRANS-FACTORIAL Multi-Species (XSP2) HepG2 Assay for zebrafish Estrogen Receptor (ER2b) (AID 2283823);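 note: fitted upward as reporter gain over DMSO so potency reflects activation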
In short: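 Transfect HepG2 with GAL4-UAS reporter constructs; dose chemicals, 24 h; isolate RNA, RT-PCR, FAM-label, HpaI digest; capillary electrophoresis. Gain-of-signal vs DMSO.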

[9] = ATG_M_32_XSP2: Attagene TRANS-FACTORIAL Multi-Species (XSP2) HepG2 Assay for M19 Transcription Factor (Internal Marker) (AID 2283826)
In short: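 Read-out: fluorescent reporter mRNA fragments resolved by capillary electrophoresis after RT-PCR, gain-of-signal versus DMSO baseline. Cells were human HepG2 carrying transfected multi-reporter units, exposed 24 h. Medium contained 3 nM 6-alpha-fluorotestosterone plus 1.5 nM norgestrel.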

[10] = target: Estrogen receptor (Homo sapiens) (UniProt P03372); experiment: ATG_hERa_XSP2: Attagene TRANS-FACTORIAL Multi-Species (XSP2) HepG2 Assay for human Estrogen Receptor (ERa) (AID 2283827)
Estrogen receptor (Homo sapiens), sequence (P03372 whole entry, looked up, the tested form may be a part): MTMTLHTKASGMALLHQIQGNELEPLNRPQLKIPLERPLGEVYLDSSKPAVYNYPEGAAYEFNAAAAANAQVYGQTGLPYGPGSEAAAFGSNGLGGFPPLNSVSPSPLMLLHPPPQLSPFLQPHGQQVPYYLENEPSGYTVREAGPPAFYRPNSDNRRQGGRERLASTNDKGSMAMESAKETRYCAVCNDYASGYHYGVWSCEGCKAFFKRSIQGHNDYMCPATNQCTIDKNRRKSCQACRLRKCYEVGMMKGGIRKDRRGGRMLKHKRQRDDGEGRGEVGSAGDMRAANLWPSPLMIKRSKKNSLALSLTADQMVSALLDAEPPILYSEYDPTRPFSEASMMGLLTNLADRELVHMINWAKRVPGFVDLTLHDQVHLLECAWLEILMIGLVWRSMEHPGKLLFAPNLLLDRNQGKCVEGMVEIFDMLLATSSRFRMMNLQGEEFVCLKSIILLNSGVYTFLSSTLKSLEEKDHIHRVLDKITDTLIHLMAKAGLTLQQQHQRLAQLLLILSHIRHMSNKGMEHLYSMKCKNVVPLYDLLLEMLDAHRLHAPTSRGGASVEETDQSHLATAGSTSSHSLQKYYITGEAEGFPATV
In short: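 HepG2 cells transiently transfected with multiplexed GAL4-UAS reporters driven by chimeric receptor-Gal4 proteins, dosed 24 h with 3 nM 6-alpha-fluorotestosterone and 1.5 nM norgestrel present. Reporter mRNA by RT-PCR and capillary electrophoresis; gain-of-signal fit versus DMSO.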

[11] = target: Peroxisome proliferator-activated receptor gamma (Homo sapiens) (UniProt P37231); experiment: ATG_hPPARg_XSP2: Attagene TRANS-FACTORIAL Multi-Species (XSP2) HepG2 Assay for human Peroxisome Proliferator-activated Receptor gamma (PPARg) (AID 2283829);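 note: actives raise reporter mRNA above DMSO so AC50 reflects PPARg activation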
Peroxisome proliferator-activated receptor gamma (Homo sapiens), sequence (P37231 whole entry, looked up, the tested form may be a part): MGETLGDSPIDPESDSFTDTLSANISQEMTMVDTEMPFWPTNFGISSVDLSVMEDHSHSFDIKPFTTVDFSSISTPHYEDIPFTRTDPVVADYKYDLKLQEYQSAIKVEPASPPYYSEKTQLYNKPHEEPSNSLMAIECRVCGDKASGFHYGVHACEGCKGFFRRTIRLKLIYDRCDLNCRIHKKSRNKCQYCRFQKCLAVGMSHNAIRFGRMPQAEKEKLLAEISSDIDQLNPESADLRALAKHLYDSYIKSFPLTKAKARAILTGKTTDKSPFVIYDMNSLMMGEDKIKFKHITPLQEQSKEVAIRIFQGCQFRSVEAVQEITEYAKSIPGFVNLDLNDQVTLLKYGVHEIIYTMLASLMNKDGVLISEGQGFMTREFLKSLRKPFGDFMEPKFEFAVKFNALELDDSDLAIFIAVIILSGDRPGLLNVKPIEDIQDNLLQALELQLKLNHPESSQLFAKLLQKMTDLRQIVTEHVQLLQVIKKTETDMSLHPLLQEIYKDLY
In short: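 Transient MRTU transfection, HepG2; TRANS format (exogenous NR-Gal4 chimeras). 24 h chemical exposure with 3 nM 6-alpha-fluorotestosterone and 1.5 nM norgestrel present. Readout: reporter mRNA via RT-PCR/CE fluorescence, up-direction vs DMSO.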

[12] = target: human Thyroid hormone Receptor beta (TRb), THRB (gene 7068) (UniProt P10828); experiment: ATG_hTRb_XSP1: Attagene TRANS-FACTORIAL Multi-Species (XSP1) HepG2 Assay for human Thyroid hormone Receptor beta (TRb) (AID 2283808)
human Thyroid hormone Receptor beta (TRb), THRB (gene 7068), sequence (P10828 whole entry, looked up, the tested form may be a part): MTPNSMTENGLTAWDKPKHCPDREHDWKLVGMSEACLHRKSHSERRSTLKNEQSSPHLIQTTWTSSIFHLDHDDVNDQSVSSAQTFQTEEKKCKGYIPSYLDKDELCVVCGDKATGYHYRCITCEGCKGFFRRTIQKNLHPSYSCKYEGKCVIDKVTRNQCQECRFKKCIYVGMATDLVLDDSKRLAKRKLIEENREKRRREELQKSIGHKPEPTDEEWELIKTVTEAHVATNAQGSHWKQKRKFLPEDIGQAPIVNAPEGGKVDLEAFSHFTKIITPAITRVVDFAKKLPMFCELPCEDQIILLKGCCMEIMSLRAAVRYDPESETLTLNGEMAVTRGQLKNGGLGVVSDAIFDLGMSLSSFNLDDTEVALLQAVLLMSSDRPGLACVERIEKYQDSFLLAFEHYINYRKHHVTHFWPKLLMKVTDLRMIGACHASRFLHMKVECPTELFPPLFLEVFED
In short: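 HepG2 cells transiently transfected with reporter units driving GAL4-UAS reporters for chimeric NR-Gal4 proteins; 24 h chemical exposure with 3 nM 6-alpha-fluorotestosterone present. Reporter mRNA quantified by RT-PCR and capillary electrophoresis, gain of signal versus DMSO.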

[13] = target: zebrafish Thyroid Hormone Receptor beta (TRb), thrb (gene 30607) (UniProt Q9PVE4); experiment: ATG_zfTRb_XSP1: Attagene TRANS-FACTORIAL Multi-Species (XSP1) HepG2 Assay for zebrafish Thyroid Hormone Receptor beta (TRb) (AID 2283809)
zebrafish Thyroid Hormone Receptor beta (TRb), thrb (gene 30607), sequence (Q9PVE4 whole entry, looked up, the tested form may be a part): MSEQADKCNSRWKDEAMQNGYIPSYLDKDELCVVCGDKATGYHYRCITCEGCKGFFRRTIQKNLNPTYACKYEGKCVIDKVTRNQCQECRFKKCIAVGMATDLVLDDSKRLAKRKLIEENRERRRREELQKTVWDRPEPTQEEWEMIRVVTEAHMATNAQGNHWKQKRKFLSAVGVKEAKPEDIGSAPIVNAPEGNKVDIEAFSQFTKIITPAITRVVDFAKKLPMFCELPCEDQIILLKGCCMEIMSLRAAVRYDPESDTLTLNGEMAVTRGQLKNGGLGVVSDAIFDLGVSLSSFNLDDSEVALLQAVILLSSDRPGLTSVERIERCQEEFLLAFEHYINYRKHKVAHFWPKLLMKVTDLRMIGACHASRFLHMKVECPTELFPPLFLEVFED
In short: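 HepG2 cells transiently transfected with multiplexed GAL4-UAS reporter units expressing chimeric zebrafish TRb–Gal4. Dosed 24 h with 3 nM 6-alpha-fluorotestosterone present; reporter mRNA measured by RT-PCR, HpaI digestion and capillary electrophoresis; gain of signal versus DMSO.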

[14] = ATG_XTT_Cytotoxicity_XSP1: Cytotoxicity Assessment in the Attagene TRANS-FACTORIAL Multi-Species (XSP1) HepG2 Assay (AID 2283810)
In short: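 XTT viability readout taken at 24 hours post-dosing in HepG2 liver cells co-treated with 3 nM 6-alpha-fluorotestosterone. Signal loss relative to DMSO controls reflects cytotoxicity.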

[15] = test system: turtle Androgen Receptor (AR), gene 101947425; experiment: ATG_trAR_XSP2: Attagene TRANS-FACTORIAL Multi-Species (XSP2) HepG2 Assay for turtle Androgen Receptor (AR) (AID 2283815);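 for AC50: potency for gain of reporter signal meaning activation above DMSO baseline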
In short: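 HepG2 cells transiently transfected with GAL4-UAS reporter units for chimeric NR-Gal4 receptors; 24 h dosing in presence of 3 nM 6-alpha-fluorotestosterone and 1.5 nM norgestrel. Reporter mRNA by RT-PCR and capillary electrophoresis, gain of signal versus DMSO.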

[16] = test system: chicken Androgen Receptor (AR), gene 422165; experiment: ATG_chAR_XSP2: Attagene TRANS-FACTORIAL Multi-Species (XSP2) HepG2 Assay for chicken Androgen Receptor (AR) (AID 2283819);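 note: hits raise reporter mRNA above DMSO so potency is for activation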
In short: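 HepG2 cells transiently transfected with chicken AR–GAL4 chimeric reporter constructs, stimulated with 3 nM 6-alpha-fluorotestosterone plus 1.5 nM norgestrel, dosed 24 h. Reporter mRNA quantified by RT-PCR and capillary electrophoresis; gain of signal fitted versus DMSO.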

[17] = target: GAL4 Transcription Factor (Internal Marker), GAL4 (gene 855828) (UniProt P04386); experiment: ATG_GAL4_XSP2: Attagene TRANS-FACTORIAL Multi-Species (XSP2) HepG2 Assay for GAL4 Transcription Factor (Internal Marker) (AID 2283814);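 note: GAL4 reporter mRNA background control in MRTU transfected cells not a receptor target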
GAL4 Transcription Factor (Internal Marker), GAL4 (gene 855828), sequence (P04386 whole entry, looked up, the tested form may be a part): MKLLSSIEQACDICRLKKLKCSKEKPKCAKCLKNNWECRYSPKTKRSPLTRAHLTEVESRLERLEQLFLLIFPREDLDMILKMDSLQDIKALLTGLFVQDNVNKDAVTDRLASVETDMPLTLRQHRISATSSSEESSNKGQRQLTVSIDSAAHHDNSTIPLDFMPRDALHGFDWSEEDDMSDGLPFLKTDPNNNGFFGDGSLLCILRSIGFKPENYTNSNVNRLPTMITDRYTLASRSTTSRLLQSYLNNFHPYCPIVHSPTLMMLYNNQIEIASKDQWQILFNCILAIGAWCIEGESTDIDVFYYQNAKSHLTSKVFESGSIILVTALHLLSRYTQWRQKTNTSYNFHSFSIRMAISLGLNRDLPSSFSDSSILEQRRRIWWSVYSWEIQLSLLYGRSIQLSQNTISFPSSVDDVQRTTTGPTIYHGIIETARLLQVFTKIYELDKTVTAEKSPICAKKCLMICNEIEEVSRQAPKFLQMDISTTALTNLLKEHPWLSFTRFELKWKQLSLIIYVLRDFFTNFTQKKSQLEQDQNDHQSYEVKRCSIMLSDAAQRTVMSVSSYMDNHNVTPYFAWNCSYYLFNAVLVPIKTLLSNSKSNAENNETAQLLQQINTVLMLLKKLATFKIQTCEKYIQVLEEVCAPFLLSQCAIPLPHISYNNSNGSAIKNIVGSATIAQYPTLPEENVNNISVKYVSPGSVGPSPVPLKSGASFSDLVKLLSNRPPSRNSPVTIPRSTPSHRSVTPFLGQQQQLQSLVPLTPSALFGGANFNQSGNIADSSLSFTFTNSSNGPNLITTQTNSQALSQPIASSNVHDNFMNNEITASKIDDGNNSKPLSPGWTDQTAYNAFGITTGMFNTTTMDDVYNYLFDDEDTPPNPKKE
In short: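 HepG2 cells transiently transfected with GAL4-UAS reporter units, stimulated with 3 nM 6-alpha-fluorotestosterone plus 1.5 nM norgestrel, dosed 24 h. Reporter mRNA by RT-PCR/capillary electrophoresis; gain-of-signal fit versus DMSO, background control.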

[18] = test system: frog Androgen Receptor (AR), gene 399456; experiment: ATG_frAR_XSP2: Attagene TRANS-FACTORIAL Multi-Species (XSP2) HepG2 Assay for frog Androgen Receptor (AR) (AID 2283824);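 note: actives raise reporter signal above DMSO so AC50 reflects agonist-like induction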
In short: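 HepG2 cells transiently transfected with GAL4-UAS reporter units and frog (Xenopus laevis) AR-Gal4 chimera; reporter mRNA measured 24 h after dosing by RT-PCR and capillary electrophoresis. Gain of signal fitted relative to DMSO baseline.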

Measured: AC50

CCOC(=O)C(O)(c1ccc(Cl)cc1)c1ccc(Cl)cc1
inactive: [1] | [2] | [3] | [4] | [5] | [6] | [7] | [9]
active: [2] 6.68 µM | [5] 8.82 µM | [8] 28.4 µM and 17.1 µM | [10] 24.3 µM and 33.4 µM | [11] 17.4 µM and 31.3 µM

C[C@]12CCC(=O)C=C1CC[C@@H]1[C@@H]2CC[C@]2(C)C(=O)CC[C@@H]12
active: [2] 12.9 nM and 12 nM | [3] 19.2 nM | [15] 2080 nM | [4] 3.13 µM | [5] 9.2 nM and 10.8 nM | [6] 28.2 nM and 100 nM | [16] 379 nM | [8] 58.9 nM and 39.4 nM | [10] 10.2 nM and 16.5 nM
inactive: [12] | [13] | [14] | [1] | [3] | [15] | [4] | [16] | [11]

Cc1cc(-c2ccc(N)c(C)c2)ccc1N
active: [2] 6.32 µM and 13.2 µM | [4] 65.7 µM and 100 µM and 81.1 µM | [5] 7.48 µM and 27.1 µM and 17.7 µM | [6] 4.47 µM and 11 µM and 6.8 µM | [8] 34.9 µM and 61.3 µM and 39.7 µM | [10] 3.66 µM and 9.97 µM and 9.48 µM | [11] 16.2 µM and 72.1 µM and 100 µM
inactive: [17] | [7]

CC(C)(c1ccccc1)c1ccc(O)cc1
active: [2] 0.516 µM | [3] 531 nM | [4] 6.4 µM | [5] 1.15 µM | [8] 2770 nM | [10] 726 nM
inactive: [12] | [13] | [14] | [1] | [6] | [11]

CC(c1ccc(O)cc1)(c1ccc(O)cc1)c1ccc(O)cc1
active: [16] 314 nM | [8] 688 nM | [18] 267 nM
inactive: [1] | [2] | [15] | [4] | [5] | [6] | [16] | [7] | [8] | [18] | [9] | [10] | [11]

Clc1ccc(C(c2ccccc2Cl)C(Cl)(Cl)Cl)cc1 (centres undefined)
active: [2] 1.14 µM | [5] 0.656 µM | [6] 1.58 µM | [8] 998 nM
inactive: [12] | [13] | [14] | [1] | [3] | [4] | [11]
